Bioassay records: PubChem BioAssay, National Center for Advancing Translational Sciences (NCATS)
DT40 TDP1 CPT – growth inhibition of DT40 Tdp1-/-;hTDP1 cells with camptothecin (screen for TDP1 inhibitors). Potency, µM (doses to about 46.2 µM), for inactives: at the highest dose activity change, negative = growth inhibition, usual class: inhibitors. chicken DT40 Tdp1-/-;hTDP1 cells + 20 nM CPT, ATP luminescence, 48 h. AID 686979. 420,000 tested, 12% active; note: % is set by controls: 0 for no effect and ±100 for the full control effect; nearly all actives have a fitted effect of over 55% in size
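Chicken DT40 Tdp1-/- cells stably complemented with human TDP1 were seeded at 400 cells/well in medium containing 20 nM camptothecin, exposed to pin-transferred compounds, and grown at 37 °C for at least 48 hr. Viability was read as ATP luminescence.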
HepG2 viability – kills HepG2 cells in TGF-b inhibitor counter-screen | HepG2 CAGA-GFP viability, ATP luminescence, 18 h | Potency, µM (highest dose often 46.1 µM), inactives show at the highest dose activity change, negative = cytotoxicity, usual class: cytotoxic | 410,000 tested, 0.76% active
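HepG2 CAGA-GFP cells (1000/well, DMEM with 1% FBS) received compound, then TGF-beta at 500 pg/mL final, and were incubated 18 hours at 37 degrees C. Viability was read by CellTiter-Glo luminescence. Media-only wells were set as complete cell-killing and DMSO as no toxicity.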
TGFb inhibitor – TGF-b pathway inhibition. 410,000 tested, 1.2% active. HepG2 CAGA-GFP TGF-b/SMAD3 reporter, GFP fluorescence, 18 h; TGF-beta stimulated, 500 pg/mL final. AID 588855. Potency, µM (titrated, usually from 46.1 µM), for inactives: top-dose activity, negative = inhibition, most hits filed as inhibitors; note: % is set by controls: 0 for no effect and ±100 for the full control effect; nearly all actives have a fitted effect of over 65% in size
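HEPG2 CAGA-GFP reporter cells (1000/well, DMEM with 1% FBS) received compounds, then recombinant TGF-beta at 500 pg/mL final for 18 hours at 37 degrees C. Per-cell GFP summed per well was normalised to unstimulated and stimulated DMSO controls before curve fitting.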
HT1080 IDH1KD tx – HT-1080 IDH1 knockdown cell toxicity (counter line). AID 686971. HT-1080 IDH1 knockdown viability, ATP luminescence, 48 h. 360,000 tested, 2% active. Potency, µM (top dose mostly 46.1 µM), without a hit: at the top dose activity, negative = toxicity, actives largely listed as cytotoxic;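 note: 0% = DMSO wells and -100% = cell-free medium wells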
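Assay cells: HT-1080 with IDH1 knockdown, 750 per well, RPMI/5% FBS. Exposure: 48 h at 37 °C following 2 h pre-incubation. Read: CellTiter-Glo luminescence; fitted concentration-response, curve class assigned.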
DT40 TDP1 no CPT – qHTS for Inhibitors of human tyrosyl-DNA phosphodiesterase 1 (TDP1): qHTS in cells in absence of CPT. DT40 Tdp1-/- hTDP1 cells, no CPT, ATP luminescence, 48 h. Potency, µM (doses to about 46.2 µM), without a hit: at the highest dose activity change, negative = growth inhibition, actives largely listed as inhibitors. 420,000 tested, 15% active. AID 686978, 2013; note: % is set by controls: 0 for no effect and ±100 for the full control effect; nearly all actives have a fitted effect of over 55% in size
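DT40 Tdp1-/-;hTDP1 cells, no CPT (DMSO vehicle only), 400 cells/well; compounds pin-transferred; ≥48 hr, 37 °C; CellTiter-Glo 30 min RT dark, luminescence read.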
HT1080-NT tox – kills 2HG-producing HT-1080-NT fibrosarcoma cells. Potency, µM (titrated, usually from 46.1 µM), without a hit: top-dose activity, negative = less viability, most hits filed as cytotoxic. AID 686970. HT-1080-NT fibrosarcoma viability, CellTiter-Glo ATP luminescence, 48 h. 360,000 tested, 1.6% active;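 note: NT is the 2HG producing partner of a matched IDH1 knockdown line; 0% = DMSO-treated cells and -100% = media-only wells without cells; nearly all actives have a fitted effect of over 55% in size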
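Toxicity toward the 2HG-producing NT line was scored as %Activity, normalised to DMSO and no-cell wells, from CellTiter-Glo luminescence after 48 hours' treatment.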
The depositor's hits bear a star; ? = inconclusive; · = not tested or not shown; [ ] = another dose, or the depositor's remark. Sampled rows, rich in hits. Any-hit rate of the full collection: about 17%. Calls come from the whole dose curve; as a rule, active = well fitted curve in the direction sought with a large enough effect; inconclusive = small, poorly fitted or top-dose-only effect, or another doubt; inactive = no such curve, though single readings can be large; an effect the other way counts as inactive or inconclusive. Potency is the fitted concentration of half-maximal effect.

SMILES	DT40 TDP1 CPT	HepG2 viability	TGFb inhibitor	HT1080 IDH1KD tx	DT40 TDP1 no CPT	HT1080-NT tox
C/C(=N/O)c1ccccn1	8%	-2%	0%	3%	0%	3%
CC(C)COC(=O)N(C)C[C@@H]1OCc2cnnn2CCCC(=O)N([C@@H](C)CO)C[C@H]1C	3%	-14%	2%	0%	3%	8%
CCOc1ccc(NC(=O)CC2C(=O)N(c3ccc(C)cc3)C(=O)N2C2CCCCC2)cc1 (stereo not drawn)	18µM*	-15%	?	·	?	·
NC(=O)c1cccc(-c2ccnc3c2CC(C(=O)NCc2ccccc2)O3)c1 (stereo not drawn)	0.58µM*	-15%	3%	?	1.3µM*	?
O=C(CSc1nc2ccccc2c(=O)n1CC1CCCO1)Nc1ccccc1Cl (stereo not drawn)	6%	-4%	-8%	-21%	-26%	-24%
COc1cc(OC)cc(-c2nc3nc(C)c(CCC(=O)Nc4cc(F)ccc4F)c(C)n3n2)c1	?	-11%	-4%	·	8.2µM*	·
CCc1nn(CC(=O)NCCCN2CCOCC2)c(=O)c2cc3c(OC)cccc3n12	-14%	2%	-2%	-1%	27%	-1%
Clc1ccccc1OCCCOc1cccc2cccnc12	15µM*	-19%	?	-16%	?	2%
COc1ccccc1NC(=O)c1ccccc1NC(=O)c1ccccn1	?	3%	6%	-1%	?	1%
C=CCn1c(=NC(=O)c2cccs2)sc2cccc(OC)c21	?	-1%	?	-27%	16µM*	-24%
COC(=O)c1ccc(Cn2cc(/C=C\[N+](=O)[O-])c3ccccc32)o1	?	-56%	?	?	?	?
Cc1ccc(S(=O)(=O)N2CCCCC2)cc1NC(=O)Cc1cccs1	-29%	-12%	2%	4%	3%	2%
Cn1c(=O)c2c(nc(NCCO)n2CCc2ccccc2)n(C)c1=O	16µM*	-33%	-8%	4%	12µM*	-27%
CCOc1ccc(S(=O)(=O)NCCC(=O)NCC(c2ccc(F)cc2)N2CCOCC2)cc1 (stereo not drawn)	-3%	-21%	-4%	9%	-17%	9%
CC(=O)Nc1ccc(NC(=O)c2ccc(COc3ccccc3)cc2)cc1	-9%	1%	18%	4%	-15%	1%
CCOC(=O)c1cc(-c2ccc(F)cc2)n(CCC(=O)NCc2ccc(C)cc2)c1C	?	-37%	-8%	·	21µM*	·
Fc1ccc(Cn2c(-c3cscn3)nc3ccccc32)c(Cl)c1	?	-19%	2%	-9%	?	-6%
COc1ccc(Cl)cc1NC(=O)CN(C)C(=O)Cc1ccc(-c2ccccc2)cc1	-17%	-11%	-21%	-21%	-8%	3%[9.24 µM]
c1ccc(Nc2nc(-c3cccs3)cs2)nc1	?	-12%	?	-22%	?	-26%
O=C(Cn1cnc([N+](=O)[O-])c1)Nc1ccc(Cl)cc1Cl	3%	-4%	6%	-7%	0%	-1%
S=C(NCc1ccccc1)NNc1ccccc1	4.6µM*	-3%	?	?	5.8µM*	?
CCC1CCC(C(=O)NC(C(=O)Nc2cccc(OC)c2)C(C)C)CC1 (stereo not drawn)	-26%	5%	0%	·	-30%	·
O=C(NCc1ccc(N2CCCC2=O)cc1)c1cc(COc2c(F)cccc2F)on1	?	1%	3%	7%	?	3%
Clc1ccc2nc(-c3ccc(N4CCOCC4)cc3)c(Nc3ccccc3)n2c1	?	-38%	9%	·	?	·
COc1cccc(-c2cc(C(=O)Nc3ccc(F)cc3)[nH]n2)c1	?	-42%	1%	·	16µM*	·
SMILES	DT40 TDP1 CPT	HepG2 viability	TGFb inhibitor	HT1080 IDH1KD tx	DT40 TDP1 no CPT	HT1080-NT tox
COc1ccc(-c2sc3ccc(OC)cc3c2-c2ccc(OC)nc2)cc1	?	-4%	15%	-1%	?	-12%
O=C(NCc1ccccc1)C1c2ccccc2OCC(=O)N1CC(F)(F)F (stereo not drawn)	5%	·	·	19%	-16%	21%
CO[C@H]1[C@H](NC(=O)C(C)C)c2ccccc2C12CCN(Cc1c(C)nn(C)c1Cl)CC2	5%	·	·	·	-12%	·
Cc1ccc(-n2nnnc2CNC(=O)c2ccc([N+](=O)[O-])o2)cc1C	13µM*	-108%	?	?	7.3µM*	-22%
O=C(c1ccc(COCC(F)(F)F)o1)N1CCCC1	2%	0%	0%	-4%	-1%	1%
C#CCn1c(=NC(=O)c2ccc(Br)s2)sc2cc(NC(C)=O)ccc21	10%	-7%	-16%	0%	1%	-21%
Cc1ccc(-c2csc(NS(=O)(=O)c3cccc(F)c3)n2)o1	-13%	-12%	0%	-1%	-19%	2%
c1ccc(-c2nc3c(ccc4ccccc43)[nH]2)nc1	?	-31%	?	-13%	23µM*	-10%
Cc1noc(C)c1CCC(=O)N1CCOc2ccc(CN3CCN(c4ccccn4)CC3)cc2C1	-2%[9.04 µM]	·	·	·	?	·
CN(CC(=O)Nc1cccc(F)c1)CC(=O)NC(c1ccccc1)c1ccccc1	23µM*	-17%	-9%	-15%	?	-8%
CCc1nnc(NC(=O)CSc2nccn2-c2cc(C)cc(C)c2)s1	23µM*	-13%	-7%	-2%	16µM*	14%
COc1ccc(NC(=O)c2cc(-c3ccco3)nc3ccccc23)cn1	?	8%	0%	3%	21µM*	-4%
O=[N+]([O-])c1nn(-c2ccc(Cl)cc2)n(O)c1=NCc1ccccc1	10µM*	9%	12%	-17%	?	2%
CSCc1cc(N2CCOCC2)nc(SCc2ccc(Cl)c(Cl)c2)n1	21µM*	-27%	-10%	?	-16%	?
Fc1ccc(Nc2ncnc3sc4c(c23)CCC4)cc1F	-4%	-12%	6%	17%	-2%	11%
Cc1ccc(Cl)cc1N1CCN(C(=O)CCCCCn2c(=O)[nH]c3ccccc3c2=O)CC1	0.73µM*	1%	22%	·	0.65µM*	·
